system: VDR:RXRa (NR concentration 270 nM, RXRa partner concentration 90 nM); assay: PBM binding z-score (relative to random genomic background probes); higher = stronger binding; sequences stand for … in GC…GCGATTGACAGCGTAGAATGAAGG
Description: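 Protein-binding microarray (Agilent 4x180K custom design, double-stranded 60-nt probes: 5' GC cap, 34-nt variable region, 24-nt constant primer region; full probe sequence given). Purified or IVT nuclear receptor:RXRα heterodimers (3:1 NR:RXRα, mostly 270:90 nM) or homodimers were incubated for 1 h in PBS with 2% milk and no ligand, then detected with Alexa488 antibodies. Fluorescence from o1-orientation probes (~5 replicates averaged) was converted to z-scores against 500 random hg19 background probes. Variable regions are seed direct-repeat (DR0–DR5) sites, all their single-nucleotide variants and half-site ablations.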

Row | Sequence | PBM binding z-score
1 | AGCACGAGGGCACGCTGAGTTGATAGCAGAGTAG | 2.17
2 | CTGCCTAGGTCAGGGCCAGTATAGGAGGAACGTT | 0.0608
3 | TCGAGTAGGTTAGTCGGGGCAGTCAGCCAACATA | 0.666
4 | ATCTCTAGGTAACAAATTCAGTGAAAGAGAGGAC | 0.375
5 | CCTAGCAGGCCAGGGTCACTCATGCATTTCGCTT | 2.14
6 | TAGCCTAGGTCATTCAGGGGCCAGTATTGAAAGC | 3.18
7 | GAACCAAGGTGAATAGGTCGTTGATGAGTAGGCG | 0.843
8 | ACTATTAGTTGAGACGAGGGTAACCGATAGGTTG | 0.26
9 | TCATATAGGTAAATGCTAGGTCAAAGTCCGATCT | 2.15
10 | ACTTACGGGTGAACGAGGTTATAGCACGCGTATA | 5.33
11 | ATATGTAGGTGATCGGGTCATTCAGTTTGCGCAT | 4.74
12 | TCTATTAGTGGAAGGGCAACCGACGAGTCCGTTT | 0.969
13 | TTACCAAGGTGAAAGGTAGTTGATGCACGCCTTG | 0.524
14 | ACTAGTTGGTCAGCTGAGGTCACCCACAATTCGG | 4.46
15 | GCTGCTAGGTCAACTGATGGTCAGCTTAAGCTCG | 1.62
16 | CCTACTCGGCCACGAAAGGTCATTGATTCAGTGA | 4.1
17 | AGTAGTTGGTCAGCTGAGGTCACACACAATTCGG | 4.43
18 | ATACCAAGGTGATCGTGAGGTCGTTGGTACTAAC | 3.09
19 | CCTGGTTGGTCAGGAGGTCACACACCGGATATGA | 3.73
20 | ATCGAAAAGTCGACGAGGTGAGTATACACCGTTT | 0.461

Row | Sequence | PBM binding z-score
21 | CCGACTCGGGCAGAAAGGTTACCATACCATCCGG | 0.699
22 | ACAGACATGTGATGAAGGTAACTCAGGCTATCAT | -0.214
23 | GCTAGCAGGCCAATTGGGTCACTCAATGACGGGC | 0.89
24 | ACTAGCAGGCCGAGGGTCACTCAAGATTAGTCCG | 1.52
25 | TCATATAGGTAATACATGTGAAAGTCGGCATCTA | 1.07
26 | CGTCCAAGGTCAAGGTCAGTGTAAGAGACTCGAA | 4.67
27 | AGAACGAGGGCAATGAATTGATAGCACGGGTGGC | 0.305
28 | GCTGCTGGGTCAACTGATGGTCAGCTAAAGCTCG | 1.82
29 | CCTCGGAGGACAGAAGGTCTGAGCTGTCCGCTTT | -0.624
30 | CAGCCTAGGTCAGTGCCAGTATAGGAGGAACGTT | -0.0475
31 | ATATGTAGGTTAAGGGTCAGTCAGGTTGGTTCGC | 4.37
32 | CCTGTTAGTTGACCATAAGGGCAACCGAAGCTCG | 0.474
33 | ATCTCTAGGTAACAAGTTCAGTGACAGAGAGGAC | 1.97
34 | TCTCGGAGGACACGAAAGTTCAGAGCTCGACATC | 2.25
35 | AGAACGAGGGCAATGAGTTGATAGCCCGGGTGGC | 4.73
36 | CCGACTGGGGCATAAGGTTTCCATAAGCCAGCCC | -0.182
37 | ATCTCTATGTAAAGTTCAGTGAAAGATCGATAGA | 1.26
38 | CAAACTAGGTCAATAGGTCAAAGTCCGCTTCCCG | 4.64
39 | TCGAGTAGGTTAGTCGGGGCATTAAGCCAACATA | 1.66
40 | CCTCGGAGGACAGAAGGTCAGGGCTGTCCGCTTT | 0.967
